Legend:
[1] = target: T1, Inhibitor of nuclear factor kappa-B kinase subunit epsilon (Homo sapiens) (UniProt Q14164); details: at 1 µM;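 note: reported values are averaged percent inhibition figures against human IKKε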
T1 sequence (whole entry): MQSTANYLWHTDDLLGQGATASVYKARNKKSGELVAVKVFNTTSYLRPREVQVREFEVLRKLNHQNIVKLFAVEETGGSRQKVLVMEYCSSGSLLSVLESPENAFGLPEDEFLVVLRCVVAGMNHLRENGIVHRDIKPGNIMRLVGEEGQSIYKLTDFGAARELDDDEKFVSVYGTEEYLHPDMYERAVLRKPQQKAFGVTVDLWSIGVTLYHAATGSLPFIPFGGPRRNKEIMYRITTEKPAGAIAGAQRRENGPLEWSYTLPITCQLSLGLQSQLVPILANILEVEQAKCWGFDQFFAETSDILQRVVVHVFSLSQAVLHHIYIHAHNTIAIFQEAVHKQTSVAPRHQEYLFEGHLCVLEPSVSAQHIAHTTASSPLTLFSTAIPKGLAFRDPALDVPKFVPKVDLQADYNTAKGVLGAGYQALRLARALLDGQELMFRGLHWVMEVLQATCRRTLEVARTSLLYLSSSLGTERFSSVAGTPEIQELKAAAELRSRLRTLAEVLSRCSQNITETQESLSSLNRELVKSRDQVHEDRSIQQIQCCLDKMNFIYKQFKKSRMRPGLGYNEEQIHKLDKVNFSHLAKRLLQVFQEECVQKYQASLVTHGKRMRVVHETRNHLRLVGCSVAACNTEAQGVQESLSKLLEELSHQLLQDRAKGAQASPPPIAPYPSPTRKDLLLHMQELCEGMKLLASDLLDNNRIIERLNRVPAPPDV

[2] = target: T2, Serine/threonine-protein kinase Nek1 (Homo sapiens) (UniProt Q96PY6); details: at 0.1 µM
T2 sequence (whole entry): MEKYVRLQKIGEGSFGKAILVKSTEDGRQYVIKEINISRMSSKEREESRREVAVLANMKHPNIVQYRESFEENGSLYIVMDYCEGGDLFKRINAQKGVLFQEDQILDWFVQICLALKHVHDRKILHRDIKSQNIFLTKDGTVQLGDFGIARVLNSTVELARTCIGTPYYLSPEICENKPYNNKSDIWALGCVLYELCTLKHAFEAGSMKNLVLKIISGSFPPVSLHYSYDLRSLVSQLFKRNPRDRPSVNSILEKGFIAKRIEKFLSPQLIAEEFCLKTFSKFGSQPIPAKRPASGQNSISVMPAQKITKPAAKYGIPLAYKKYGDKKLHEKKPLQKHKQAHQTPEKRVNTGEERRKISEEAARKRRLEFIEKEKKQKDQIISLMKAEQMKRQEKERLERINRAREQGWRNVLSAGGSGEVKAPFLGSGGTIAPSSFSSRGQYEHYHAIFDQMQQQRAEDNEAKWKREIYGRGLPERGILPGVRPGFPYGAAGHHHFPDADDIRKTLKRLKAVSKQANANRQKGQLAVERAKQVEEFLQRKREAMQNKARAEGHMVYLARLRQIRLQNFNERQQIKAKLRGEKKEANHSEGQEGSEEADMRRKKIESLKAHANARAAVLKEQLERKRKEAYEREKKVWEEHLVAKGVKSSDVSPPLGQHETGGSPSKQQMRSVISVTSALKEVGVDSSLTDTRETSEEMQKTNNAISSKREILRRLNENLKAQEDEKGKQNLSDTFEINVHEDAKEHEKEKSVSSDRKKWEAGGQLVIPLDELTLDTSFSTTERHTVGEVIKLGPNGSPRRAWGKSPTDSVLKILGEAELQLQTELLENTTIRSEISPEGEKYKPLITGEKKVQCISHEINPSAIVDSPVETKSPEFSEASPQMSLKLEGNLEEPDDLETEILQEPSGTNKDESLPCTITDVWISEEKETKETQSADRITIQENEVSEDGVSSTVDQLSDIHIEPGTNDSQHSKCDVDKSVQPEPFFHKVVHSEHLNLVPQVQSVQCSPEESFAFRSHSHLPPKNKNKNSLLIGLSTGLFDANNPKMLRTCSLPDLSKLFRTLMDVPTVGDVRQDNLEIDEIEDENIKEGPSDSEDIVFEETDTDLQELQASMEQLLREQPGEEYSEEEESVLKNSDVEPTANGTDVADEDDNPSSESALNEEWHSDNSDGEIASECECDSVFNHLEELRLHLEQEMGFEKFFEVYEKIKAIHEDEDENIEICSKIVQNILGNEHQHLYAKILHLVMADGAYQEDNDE

[3] = target: T2, Serine/threonine-protein kinase Nek1 (Homo sapiens); details: at 1 µM
[4] = target: T3, Serine/threonine-protein kinase Nek2 (Homo sapiens) (UniProt P51955); details: at 0.1 µM
T3 sequence (whole entry): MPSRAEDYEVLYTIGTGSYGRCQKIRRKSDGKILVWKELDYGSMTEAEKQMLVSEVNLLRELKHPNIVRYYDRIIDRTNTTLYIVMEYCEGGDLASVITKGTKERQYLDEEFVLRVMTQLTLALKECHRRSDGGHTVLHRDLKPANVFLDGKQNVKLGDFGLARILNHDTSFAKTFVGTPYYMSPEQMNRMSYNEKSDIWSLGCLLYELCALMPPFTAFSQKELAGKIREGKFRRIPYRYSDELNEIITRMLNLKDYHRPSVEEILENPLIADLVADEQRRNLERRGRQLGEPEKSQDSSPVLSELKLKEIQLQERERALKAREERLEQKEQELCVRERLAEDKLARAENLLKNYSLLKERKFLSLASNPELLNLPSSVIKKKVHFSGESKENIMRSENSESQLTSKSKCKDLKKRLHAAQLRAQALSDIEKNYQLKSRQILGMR

[5] = target: T3, Serine/threonine-protein kinase Nek2 (Homo sapiens); details: at 1 µM
[6] = target: Serine/threonine-protein kinase Nek6 (Homo sapiens) (UniProt Q9HC98); details: at 0.1 µM
[7] = target: Serine/threonine-protein kinase Nek6 (Homo sapiens) (UniProt Q9HC98); details: at 1 µM
[8] = target: Serine/threonine-protein kinase Nek7 (Homo sapiens) (UniProt Q8TDX7); details: at 0.1 µM
[9] = target: Serine/threonine-protein kinase Nek7 (Homo sapiens) (UniProt Q8TDX7); details: at 1 µM
[10] = target: T4, Serine/threonine-protein kinase Nek9 (Homo sapiens) (UniProt Q8TD19); details: at 0.1 µM
T4 sequence (whole entry): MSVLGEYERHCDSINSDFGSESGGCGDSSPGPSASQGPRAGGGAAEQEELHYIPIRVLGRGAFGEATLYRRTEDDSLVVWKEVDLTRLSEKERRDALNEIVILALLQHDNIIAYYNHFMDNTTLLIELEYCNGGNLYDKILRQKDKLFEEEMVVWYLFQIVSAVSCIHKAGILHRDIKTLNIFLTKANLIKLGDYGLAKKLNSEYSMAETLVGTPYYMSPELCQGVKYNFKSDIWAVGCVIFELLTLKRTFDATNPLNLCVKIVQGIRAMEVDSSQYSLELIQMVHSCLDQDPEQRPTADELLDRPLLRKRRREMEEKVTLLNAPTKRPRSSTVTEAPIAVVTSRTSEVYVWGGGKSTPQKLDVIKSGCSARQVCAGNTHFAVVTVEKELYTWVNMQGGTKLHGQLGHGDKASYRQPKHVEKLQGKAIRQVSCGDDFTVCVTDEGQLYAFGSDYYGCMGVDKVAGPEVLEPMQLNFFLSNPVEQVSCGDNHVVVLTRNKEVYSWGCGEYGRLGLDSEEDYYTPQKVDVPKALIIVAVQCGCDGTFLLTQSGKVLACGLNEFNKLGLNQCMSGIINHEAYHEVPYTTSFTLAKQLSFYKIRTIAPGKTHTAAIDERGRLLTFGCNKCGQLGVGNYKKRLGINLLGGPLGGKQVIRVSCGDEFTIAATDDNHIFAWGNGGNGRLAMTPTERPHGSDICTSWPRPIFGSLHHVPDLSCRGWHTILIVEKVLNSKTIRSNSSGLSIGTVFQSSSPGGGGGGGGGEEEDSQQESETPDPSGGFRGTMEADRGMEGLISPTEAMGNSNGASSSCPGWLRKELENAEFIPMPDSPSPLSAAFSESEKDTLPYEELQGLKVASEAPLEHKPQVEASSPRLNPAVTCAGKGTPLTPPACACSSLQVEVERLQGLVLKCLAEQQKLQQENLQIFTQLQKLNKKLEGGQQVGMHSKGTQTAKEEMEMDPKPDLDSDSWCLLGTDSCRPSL

[11] = target: T4, Serine/threonine-protein kinase Nek9 (Homo sapiens); details: at 1 µM
[12] = target: Serine/threonine-protein kinase PLK1 (Homo sapiens) (UniProt P53350); details: at 0.1 µM
[13] = target: Serine/threonine-protein kinase PLK1 (Homo sapiens) (UniProt P53350); details: at 1 µM
[14] = target: T5, Dual specificity protein kinase TTK (Homo sapiens) (UniProt P33981); details: at 0.1 µM
T5 sequence (whole entry): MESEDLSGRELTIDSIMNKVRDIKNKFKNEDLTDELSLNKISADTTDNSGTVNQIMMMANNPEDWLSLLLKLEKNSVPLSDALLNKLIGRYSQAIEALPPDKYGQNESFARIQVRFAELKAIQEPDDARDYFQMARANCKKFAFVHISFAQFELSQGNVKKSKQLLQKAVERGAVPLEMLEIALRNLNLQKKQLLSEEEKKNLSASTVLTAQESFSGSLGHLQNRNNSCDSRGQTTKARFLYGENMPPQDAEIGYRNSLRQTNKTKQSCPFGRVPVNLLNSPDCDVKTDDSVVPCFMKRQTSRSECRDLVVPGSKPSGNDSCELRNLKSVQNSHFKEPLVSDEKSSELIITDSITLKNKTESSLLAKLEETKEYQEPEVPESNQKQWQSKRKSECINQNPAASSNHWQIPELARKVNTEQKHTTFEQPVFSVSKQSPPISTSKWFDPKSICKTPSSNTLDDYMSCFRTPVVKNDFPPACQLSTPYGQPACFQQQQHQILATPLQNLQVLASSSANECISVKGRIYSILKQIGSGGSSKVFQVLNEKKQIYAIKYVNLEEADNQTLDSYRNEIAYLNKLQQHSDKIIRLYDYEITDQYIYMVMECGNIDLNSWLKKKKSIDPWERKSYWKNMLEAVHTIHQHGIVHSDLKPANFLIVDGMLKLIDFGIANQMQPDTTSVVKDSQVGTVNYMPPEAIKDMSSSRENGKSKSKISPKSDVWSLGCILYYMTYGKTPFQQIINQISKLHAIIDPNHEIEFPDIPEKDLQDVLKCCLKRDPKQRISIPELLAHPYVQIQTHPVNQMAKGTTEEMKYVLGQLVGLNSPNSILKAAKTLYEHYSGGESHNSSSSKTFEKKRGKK

[15] = test system: T6, Receptor-type tyrosine-protein kinase FLT3 (Homo sapiens), P36888 [D835Y]; details: at 1 µM
T6 sequence (whole entry): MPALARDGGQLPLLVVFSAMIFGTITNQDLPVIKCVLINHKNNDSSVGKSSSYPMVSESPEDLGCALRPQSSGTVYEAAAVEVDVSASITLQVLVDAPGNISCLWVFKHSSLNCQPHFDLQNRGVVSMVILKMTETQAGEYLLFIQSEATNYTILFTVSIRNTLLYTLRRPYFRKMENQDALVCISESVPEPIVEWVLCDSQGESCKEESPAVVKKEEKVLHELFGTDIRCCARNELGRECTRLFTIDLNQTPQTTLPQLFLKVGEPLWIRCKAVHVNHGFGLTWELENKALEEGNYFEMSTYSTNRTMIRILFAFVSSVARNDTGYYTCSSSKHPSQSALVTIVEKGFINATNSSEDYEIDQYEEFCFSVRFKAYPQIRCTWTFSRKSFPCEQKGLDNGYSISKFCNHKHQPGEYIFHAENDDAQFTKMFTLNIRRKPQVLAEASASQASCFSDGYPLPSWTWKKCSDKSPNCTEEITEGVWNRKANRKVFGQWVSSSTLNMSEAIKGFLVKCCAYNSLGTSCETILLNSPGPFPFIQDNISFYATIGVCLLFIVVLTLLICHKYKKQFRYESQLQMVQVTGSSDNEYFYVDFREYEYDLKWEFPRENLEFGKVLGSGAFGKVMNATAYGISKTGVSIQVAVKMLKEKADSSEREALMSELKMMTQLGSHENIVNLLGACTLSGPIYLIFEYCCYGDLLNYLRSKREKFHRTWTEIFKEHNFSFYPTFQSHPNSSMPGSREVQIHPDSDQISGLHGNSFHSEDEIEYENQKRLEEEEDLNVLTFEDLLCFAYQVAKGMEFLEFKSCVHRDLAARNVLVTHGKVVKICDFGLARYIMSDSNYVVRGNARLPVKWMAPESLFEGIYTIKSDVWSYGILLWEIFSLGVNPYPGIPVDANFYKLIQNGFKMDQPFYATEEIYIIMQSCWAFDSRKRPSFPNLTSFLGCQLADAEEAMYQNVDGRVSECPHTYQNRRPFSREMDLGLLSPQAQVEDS

[16] = target: Vascular endothelial growth factor receptor 3 (Homo sapiens) (UniProt P35916); details: at 0.1 µM
[17] = target: Vascular endothelial growth factor receptor 3 (Homo sapiens) (UniProt P35916); details: at 1 µM
[18] = target: Macrophage colony-stimulating factor 1 receptor (Homo sapiens) (UniProt P07333); details: at 0.1 µM
[19] = target: Macrophage colony-stimulating factor 1 receptor (Homo sapiens) (UniProt P07333); details: at 1 µM
[20] = target: Tyrosine-protein kinase Fyn (Homo sapiens) (UniProt P06241); details: at 0.1 µM
Tyrosine-protein kinase Fyn (Homo sapiens), sequence (P06241 2-537 limits assumed): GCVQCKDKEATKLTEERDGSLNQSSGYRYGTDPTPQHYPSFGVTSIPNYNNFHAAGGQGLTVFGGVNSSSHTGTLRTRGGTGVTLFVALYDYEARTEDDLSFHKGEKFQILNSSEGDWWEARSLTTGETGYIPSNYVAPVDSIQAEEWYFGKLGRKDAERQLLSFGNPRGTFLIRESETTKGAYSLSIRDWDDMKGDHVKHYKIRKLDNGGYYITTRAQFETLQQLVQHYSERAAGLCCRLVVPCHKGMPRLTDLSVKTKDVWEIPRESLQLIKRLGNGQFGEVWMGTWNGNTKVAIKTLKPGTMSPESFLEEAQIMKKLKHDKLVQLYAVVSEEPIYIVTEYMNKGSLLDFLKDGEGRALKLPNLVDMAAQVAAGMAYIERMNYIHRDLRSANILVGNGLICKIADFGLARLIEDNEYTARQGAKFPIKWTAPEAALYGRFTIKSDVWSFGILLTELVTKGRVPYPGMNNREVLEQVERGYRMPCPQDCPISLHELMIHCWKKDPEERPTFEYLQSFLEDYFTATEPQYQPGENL

Vascular endothelial growth factor receptor 3 (Homo sapiens), sequence (P35916 whole entry): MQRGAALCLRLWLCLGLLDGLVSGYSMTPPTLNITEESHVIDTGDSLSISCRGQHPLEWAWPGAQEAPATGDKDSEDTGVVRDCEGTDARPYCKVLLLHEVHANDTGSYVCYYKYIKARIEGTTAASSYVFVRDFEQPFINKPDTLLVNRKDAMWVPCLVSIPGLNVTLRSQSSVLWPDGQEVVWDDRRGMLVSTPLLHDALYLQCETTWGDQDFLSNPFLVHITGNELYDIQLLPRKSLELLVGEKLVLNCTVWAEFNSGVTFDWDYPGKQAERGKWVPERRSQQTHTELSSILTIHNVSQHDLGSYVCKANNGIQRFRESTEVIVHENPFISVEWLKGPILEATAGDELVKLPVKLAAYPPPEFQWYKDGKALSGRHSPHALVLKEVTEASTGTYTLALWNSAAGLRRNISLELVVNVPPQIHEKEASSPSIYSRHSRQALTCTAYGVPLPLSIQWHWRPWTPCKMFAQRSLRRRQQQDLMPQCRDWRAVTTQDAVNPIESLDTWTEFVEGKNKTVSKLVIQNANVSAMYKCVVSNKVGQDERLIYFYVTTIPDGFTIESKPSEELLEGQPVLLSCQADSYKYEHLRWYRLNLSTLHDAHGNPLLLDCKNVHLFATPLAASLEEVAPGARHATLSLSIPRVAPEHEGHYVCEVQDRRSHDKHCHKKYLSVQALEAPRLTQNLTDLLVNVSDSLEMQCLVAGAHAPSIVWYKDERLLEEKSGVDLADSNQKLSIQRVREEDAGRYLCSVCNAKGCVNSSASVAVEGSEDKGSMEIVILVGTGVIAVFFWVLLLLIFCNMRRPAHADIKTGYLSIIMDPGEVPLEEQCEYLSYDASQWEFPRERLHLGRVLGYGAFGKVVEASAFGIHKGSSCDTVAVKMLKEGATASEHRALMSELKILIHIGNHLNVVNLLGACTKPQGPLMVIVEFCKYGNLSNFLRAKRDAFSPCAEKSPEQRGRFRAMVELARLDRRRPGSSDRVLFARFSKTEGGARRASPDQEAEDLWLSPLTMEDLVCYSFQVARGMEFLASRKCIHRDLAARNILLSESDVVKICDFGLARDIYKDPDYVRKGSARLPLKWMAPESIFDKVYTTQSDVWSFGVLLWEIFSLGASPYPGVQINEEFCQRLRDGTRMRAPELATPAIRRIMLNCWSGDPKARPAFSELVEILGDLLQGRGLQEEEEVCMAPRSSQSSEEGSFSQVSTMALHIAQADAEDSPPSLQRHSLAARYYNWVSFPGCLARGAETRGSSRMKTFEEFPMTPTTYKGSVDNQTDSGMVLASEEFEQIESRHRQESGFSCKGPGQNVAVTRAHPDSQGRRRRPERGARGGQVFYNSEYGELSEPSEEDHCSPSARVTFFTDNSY
Serine/threonine-protein kinase Nek7 (Homo sapiens), sequence (Q8TDX7 whole entry, looked up): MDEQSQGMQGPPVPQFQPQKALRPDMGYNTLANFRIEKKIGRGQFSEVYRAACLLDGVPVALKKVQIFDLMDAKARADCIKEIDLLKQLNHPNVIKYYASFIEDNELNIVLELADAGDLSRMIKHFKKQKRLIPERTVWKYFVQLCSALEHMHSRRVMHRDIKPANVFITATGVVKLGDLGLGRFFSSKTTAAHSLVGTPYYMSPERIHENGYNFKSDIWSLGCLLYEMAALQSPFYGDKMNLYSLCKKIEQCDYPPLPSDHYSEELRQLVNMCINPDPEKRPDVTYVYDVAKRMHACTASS
Macrophage colony-stimulating factor 1 receptor (Homo sapiens), sequence (P07333 whole entry): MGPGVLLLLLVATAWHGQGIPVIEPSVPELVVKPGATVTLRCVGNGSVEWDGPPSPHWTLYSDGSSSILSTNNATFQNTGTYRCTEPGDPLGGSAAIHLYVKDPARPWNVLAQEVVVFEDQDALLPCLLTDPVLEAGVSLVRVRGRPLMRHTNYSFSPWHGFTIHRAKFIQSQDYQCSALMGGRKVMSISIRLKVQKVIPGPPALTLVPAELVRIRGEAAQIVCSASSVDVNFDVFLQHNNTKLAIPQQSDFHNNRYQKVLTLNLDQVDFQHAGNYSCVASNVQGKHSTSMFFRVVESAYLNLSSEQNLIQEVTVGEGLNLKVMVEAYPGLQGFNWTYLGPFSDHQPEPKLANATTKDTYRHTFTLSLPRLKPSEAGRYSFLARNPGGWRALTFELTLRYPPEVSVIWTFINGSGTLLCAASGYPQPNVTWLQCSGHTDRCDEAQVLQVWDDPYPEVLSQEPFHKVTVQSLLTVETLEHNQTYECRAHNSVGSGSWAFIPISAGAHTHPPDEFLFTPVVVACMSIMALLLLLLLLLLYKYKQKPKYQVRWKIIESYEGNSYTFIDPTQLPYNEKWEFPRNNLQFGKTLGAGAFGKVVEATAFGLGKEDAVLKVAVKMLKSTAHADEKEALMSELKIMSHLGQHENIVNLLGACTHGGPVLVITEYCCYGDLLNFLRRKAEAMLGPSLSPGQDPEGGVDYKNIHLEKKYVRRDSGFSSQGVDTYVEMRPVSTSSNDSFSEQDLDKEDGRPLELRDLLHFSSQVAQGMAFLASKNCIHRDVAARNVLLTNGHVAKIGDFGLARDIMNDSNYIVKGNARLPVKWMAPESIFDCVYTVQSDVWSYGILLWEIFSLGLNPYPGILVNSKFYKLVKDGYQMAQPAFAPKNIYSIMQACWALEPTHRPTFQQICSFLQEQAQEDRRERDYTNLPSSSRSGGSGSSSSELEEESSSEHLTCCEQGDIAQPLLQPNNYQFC
Serine/threonine-protein kinase Nek6 (Homo sapiens), sequence (Q9HC98 whole entry): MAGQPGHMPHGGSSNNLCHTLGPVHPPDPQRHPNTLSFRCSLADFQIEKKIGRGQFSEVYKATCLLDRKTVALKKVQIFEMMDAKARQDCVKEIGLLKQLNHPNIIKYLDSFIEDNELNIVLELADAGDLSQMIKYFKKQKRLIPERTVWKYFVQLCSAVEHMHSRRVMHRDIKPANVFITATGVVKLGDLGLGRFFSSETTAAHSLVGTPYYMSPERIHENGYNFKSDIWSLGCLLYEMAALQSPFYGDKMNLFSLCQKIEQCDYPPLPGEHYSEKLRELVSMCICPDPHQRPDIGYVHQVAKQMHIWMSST
Serine/threonine-protein kinase PLK1 (Homo sapiens), sequence (P53350 whole entry): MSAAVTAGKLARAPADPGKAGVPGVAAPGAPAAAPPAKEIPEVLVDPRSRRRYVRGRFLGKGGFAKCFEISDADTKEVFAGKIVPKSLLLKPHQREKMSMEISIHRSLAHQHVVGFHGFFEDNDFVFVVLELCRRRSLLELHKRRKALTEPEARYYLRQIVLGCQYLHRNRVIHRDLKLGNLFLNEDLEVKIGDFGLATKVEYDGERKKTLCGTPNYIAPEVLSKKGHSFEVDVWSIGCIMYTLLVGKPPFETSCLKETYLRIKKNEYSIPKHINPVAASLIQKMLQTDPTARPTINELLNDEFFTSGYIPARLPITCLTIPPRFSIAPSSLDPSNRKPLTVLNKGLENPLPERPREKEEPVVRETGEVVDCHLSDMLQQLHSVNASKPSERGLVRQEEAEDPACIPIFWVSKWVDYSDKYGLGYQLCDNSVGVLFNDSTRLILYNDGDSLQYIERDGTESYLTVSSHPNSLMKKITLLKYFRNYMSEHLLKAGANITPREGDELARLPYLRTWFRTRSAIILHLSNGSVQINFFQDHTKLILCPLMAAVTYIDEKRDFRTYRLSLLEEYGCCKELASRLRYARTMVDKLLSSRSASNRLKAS

Compound | inhibition [1] [%] | inhibition [2] [%] | inhibition [3] [%] | inhibition [4] [%] | inhibition [5] [%] | inhibition [6] [%] | inhibition [7] [%] | inhibition [8] [%] | inhibition [9] [%] | inhibition [10] [%] | inhibition [11] [%] | inhibition [12] [%] | inhibition [13] [%] | inhibition [14] [%] | inhibition [15] [%] | inhibition [16] [%] | inhibition [17] [%] | inhibition [18] [%] | inhibition [19] [%] | inhibition [20] [%]
COc1c(C(N)=O)cc(-c2ccc(Cl)cc2)cc1-c1ccc(S(N)(=O)=O)cc1 | 5.47 | 2.17 | 4.16 | 6.76 | 5.43 | 0.6 | 1.71 | 4.31 | 10.4 | 4.85 | 5.67 | 4.84 | 8.71 | 11.8 | 0.7 | 2.5 | 0.39 | 5.24 | 4.74 | 1.12
Cc1c2ccc(N(C)c3ccnc(Nc4cccc(S(N)(=O)=O)c4)n3)cc2nn1C | 6.19 | 3.11 | 4.82 | 6.4 | 19.9 | 0.7 | 0.72 | 5.3 | 3.13 | 9.14 | 6.19 | 3.29 | 3.99 | 8.91 | 13.8 | 58.8 | 93.8 | 78.4 | 91.7 | 13.8
O=C1Nc2ccccc2/C1=C1\CCc2cc(O)ccc21 | 20.3 | 3.11 | 4.37 | 7.09 | 5.47 | 1.9 | 1.99 | 5.62 | 4.31 | 8.42 | 8.07 | 4.12 | 4.17 | 12.1 | 70.6 | 7.22 | 24.6 | 17.3 | 59.6 | 5.55

Source: ChEMBL document CHEMBL1961873, “Compounds: GSK PKIS; Assays: Nanosyn kinase panel” (2012)
